Data on 40 compounds can be found in PubChem BioAssay (Tox21).

Inconclusive results are not listed. A number with no mark means an inactive call. Calls follow the shape of the dose curve; as a rule, active = well fitted cell-killing curve with a large enough effect in the repeat runs; inconclusive = weak or mixed curves, or effect the other way; inactive = no such curve, though single readings can be large or run the other way.
% is scaled to controls: 0 for no effect and ±100 for the full control effect.

The test in a line: qHTS assay to identify small molecule antagonists of the retinoid-related orphan receptor gamma (ROR-gamma) signaling pathway - cell viability counter screen (AID 1159520). Also: nearly all actives have a fitted effect of over 50% in size. Conditions: Tet-on RORgamma CHO cells viability, ATP luminescence, 16 h; series mostly up to 92.4 µM; activity, negative = cytotoxicity: at the top concentration. The text has this:
U.S. Tox21 Program National Center for Advancing Translational Sciences [NCATS] NIH Chemical Genomics Center [NCGC] U.S. Environmental Protection Agency [EPA] National Institutes of Environmental Health Sciences [NIEHS] National Toxicology Program [NTP] U.S. Food and Drug Administration [FDA] Tox21 Assay Overview: Nuclear steroid hormone receptors are involved in many biological processes including inflammatory responses, cell proliferation, and apoptosis. Environmental factors or compounds disrupting these nuclear receptor pathways and gene expression may promote susceptibility to immunotoxicants and autoimmune diseases. One important group of these expression factors are the retinoid-related orphan receptors. To assess compounds that may interfere with the retinoid-related orphan receptor gamma (ROR-gamma) transcription factor, a cell-based luciferase assay was used. The CHO cell-based assay utilizes a TET-inducible ROR expression factor and ROR response element-LUC reporter gene. Reporter gene activity was induced using Doxycycline Hyclate and measured after 16 hr incubation. Tet-on ROR gamma CHO cells were used to screen against the Tox21 10K compound library for cytotoxicity by measuring the viability of the cells based on the quantitation of the ATP.
Tox21 Assay Protocol Summary: Tet-on ROR gamma CHO cells were dispensed at 1,000 cells in 4 uL of culture medium per well into white wall/solid bottom 1536-well plates using a Multidrop Combi (Thermo Scientific, Waltham, MA) dispenser. Following incubation at 37 C and 5% CO2 for 4 hr, 23 nL of compounds dissolved in DMSO, positive controls or DMSO only were transferred by a Pintool station (Kalypsys, San Diego, CA) and after 2 hr incubation at 37 C, one ul of 1 uM (final concentration) of Doxycycline Hyclate was added to all the wells by using a Flying Reagent Dispenser (FRD) (Aurora Discovery, San Diego, CA). After 16 hr incubation at 37 C and 5% CO2, 5 uL of CellTiter-Glo reagent (Promega Corporation, Madison, WI) was added to each assay plate using FRD. After 30 min incubation at room temperature, luminescence was quantified on a ViewLux plate reader (Perkin Elmer, Waltham, MA).
In the case of `CC(C)CCCCCOC(=O)CS`, the “activity, negative = cytotoxicity” value was 5.51%.
As to `O=C1c2ccccc2C(=O)C1c1ccc2cc(S(=O)(=O)O)cc(S(=O)(=O)O)c2n1`, the “activity, negative = cytotoxicity” value is 0.649%.
With `CC(C)(C)c1cc(C=O)cc(C(C)(C)C)c1O` the figure was 2.59% [at 42.5 µM]; with `CCCCOc1ccc(N)cc1`, -1.24%; with `C[C@H](CN1CCCC1)C(=O)c1ccc(C(F)(F)F)cc1`, 1.12% [at 42.5 µM].
With `COc1cc(C)c(Cc2cnc(N)nc2N)cc1OC` the figure was 7.18% [at 42.5 µM].
With `O=C(c1ccco1)N1CCNCC1` the figure was 3.27% [at 42.5 µM]; with `CC(CN=Cc1ccccc1O)N=Cc1ccccc1O` (stereo not given), -4.65%.
Regarding `CCCCOC(=O)CC#N`, the “activity, negative = cytotoxicity” value is -7.23%.
In the case of `Cc1ccc(Cl)c(OCC(O)CNC(C)(C)C)c1` (stereo not given), the “activity, negative = cytotoxicity” value is 0.781% [at 42.5 µM].
`Cc1ccccc1CCO`: the “activity, negative = cytotoxicity” value is -2.33%.
With `CC(O)CN` (stereo not given) the figure was 4.82%; with `C[C@H](N)C(=O)N[C@@H](C)C(=O)NC1[C@H]2CN(c3nc4c(cc3F)c(=O)c(C(=O)O)cn4-c3ccc(F)cc3F)C[C@@H]12` (stereo not given in full), -9.34% [at 42.5 µM]; with `Cc1ccc2c(Cl)cc(Cl)c(O)c2n1`, 0.0551% [at 42.5 µM].
With `CC(C)CCCCCCCOC(=O)c1ccc(C(=O)OCCCCCCCC(C)C)c(C(=O)OCCCCCCCC(C)C)c1` the figure was 1.01%; with `CCCCCCCCCCCCCCCCN`, -4.03% [at 42.5 µM]; with `CCCCCCCCOCCCN`, 5.73%.
With `CCc1ccc2c(c1)C(=O)c1ccccc1C2=O` the figure was -10.6%; with `OCCc1ccncc1`, -5.16%; with `CCCCCO`, 1.46%.
Consider `O=C(O)c1cc(C(=O)O)cc([N+](=O)[O-])c1`, for which the “activity, negative = cytotoxicity” value is 0.94%.
With `NCCOCCOCCN` the figure was 2.94%.
For the compound `CC(C)(C(=O)O)c1ccc(C(O)CCCN2CCC(C(O)(c3ccccc3)c3ccccc3)CC2)cc1` (stereo not given), the “activity, negative = cytotoxicity” value was 2.61% [at 42.5 µM].
With `CC(C)(C)N` the figure was 1.71%.
Take `NC(=O)c1ccccc1`: the “activity, negative = cytotoxicity” value is 5.67%.
`CC(CCl)OC(C)CCl` (stereo not given): the “activity, negative = cytotoxicity” value is 4.06%.
With `CC1(C)CC(=O)CC(C)(C)N1` the figure was 11.4%.
With `C(/C=C/C=C/Nc1ccccc1)=Nc1ccccc1` the figure was -5.58%; with `O=C(O)c1ccc2cc(O)ccc2c1`, -4.55%; with `O=C(O)CNc1ccccc1`, -13.1%.
With `CCC[Si](OC)(OC)OC` the figure was 8.32%; with `COc1ccc(CN(CCN(C)C)c2ncccn2)cc1`, 1.11% [at 42.5 µM].
With `Nc1ccccc1Nc1ccccc1`, the “activity, negative = cytotoxicity” value was -14.2%.
With `C1=COCCC1` the figure was 2.14%.
With `C=C[Si](OCC)(OCC)OCC` the figure was 2.49%; with `CCOc1ccc(NC(C)=O)cc1N`, -5.63%.
As for `CC(C)(C)c1ccc(CCC=O)cc1`, the “activity, negative = cytotoxicity” value is -8.62%.
With `O=C(OC1C[C@H]2CC[C@@H](C1)[N+]21CCCC1)C(O)(c1ccccc1)c1ccccc1` (stereo not given in full) the figure was 5.64% [at 42.5 µM]; with `CCOC(=O)CC(O)(CC(=O)OCC)C(=O)OCC`, -10.9%; with `CC(C)=CCC/C(C)=C/C=N/O`, -7.12%.
